Compound activity: PubChem, National Center for Advancing Translational Sciences (NCATS)
NPSR antagonist – neuropeptide S receptor (human) antagonism, cAMP | Potency, µM (titrated, usually from 38.3 µM), for inactives: at the top dose activity change, negative = inhibition, most hits filed as inhibitors | actives 1% (n = 220,000) | AID 1461 | CHO-NPSR cells, cAMP TR-FRET, antagonist mode; further: on the % scale 0 is the no-effect control and ±100 the full control effect; nearly all actives have a fitted effect of over 50% in size
Target sequence (Q6W5P4 whole entry, looked up): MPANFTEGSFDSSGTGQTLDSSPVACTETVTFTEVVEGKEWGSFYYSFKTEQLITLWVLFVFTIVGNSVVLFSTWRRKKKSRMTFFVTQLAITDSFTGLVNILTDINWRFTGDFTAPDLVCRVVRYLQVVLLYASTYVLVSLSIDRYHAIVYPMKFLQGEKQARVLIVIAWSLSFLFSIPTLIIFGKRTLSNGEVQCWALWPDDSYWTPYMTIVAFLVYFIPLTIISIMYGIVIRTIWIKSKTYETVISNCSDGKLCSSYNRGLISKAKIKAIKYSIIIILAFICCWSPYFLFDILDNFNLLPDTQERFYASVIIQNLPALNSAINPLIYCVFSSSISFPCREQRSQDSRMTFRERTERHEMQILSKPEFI
Sfp PPTase inh – blocks B. subtilis Sfp PPTase activity | Q9F4F7 | Biochemical Sfp PPTase activity, qHTS | Potency, µM, for inactives: largest response in the series, negative = inhibition, usual class: inhibitors | actives 3.5% (n = 310,000) | AID 1490;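 further: the enzyme is Sfp with the accession as filed and its product quenches rhodamine fluorescence; 0% = enzyme reaction without inhibitor and -100% = no enzyme wells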
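Sfp 15 nM + cpd, 15 min RT; start w/ rhodamine-CoA 5 uM, BHQ-2-YbbR 12.5 uM (final); 50 mM Hepes pH 7.6, 10 mM MgCl2, 0.01% NP-40, 0.01% BSA; read 525/598 nm at 0 and 30 min.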
KAT2A inh – GCN5L2 (KAT2A) acetyltransferase inhibition; AID 504327; GCN5L2 HAT assay, ThioGlo1 CoA-SH fluorescence; actives 0.21% (n = 390,000); Potency, µM (titrated, usually from 58.9 µM), for inactives: at the highest dose activity change, negative = inhibition, usual class: inhibitors; further: on the % scale 0 is the no-effect control and ±100 the full control effect
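Titration-based screen in which CoA formation is detected via maleimide probe ThioGlo1 (50uM) turning fluorescent on thiol reaction; substrates H3(1-25) 75uM and acetyl-CoA 70uM, GCN5L2 20nM, 20 min incubation at room temperature.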
KDM4E inh – JMJD2E (human) inhibition | JMJD2E catalytic domain, FDH-coupled NADH fluorescence (FDH is formaldehyde dehydrogenase) | Potency, µM (top dose mostly 57.1 µM), without a hit: at the highest dose activity change, negative = inhibition, usual class: inhibitors | actives 1.6% (n = 230,000) | AID 2147; active means well fitted inhibition curve with a large enough effect, not every such curve was filed as active; inconclusive means small, poorly fitted or top-dose-only effect, or another doubt; inactive means no such curve, though single readings can be large or run the other way;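 further: 0% = wells with enzyme and -100% = buffer wells without enzyme; nearly all actives have a fitted effect of over 50% in size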
Target sequence (B2RXH2 1-337 limits assumed): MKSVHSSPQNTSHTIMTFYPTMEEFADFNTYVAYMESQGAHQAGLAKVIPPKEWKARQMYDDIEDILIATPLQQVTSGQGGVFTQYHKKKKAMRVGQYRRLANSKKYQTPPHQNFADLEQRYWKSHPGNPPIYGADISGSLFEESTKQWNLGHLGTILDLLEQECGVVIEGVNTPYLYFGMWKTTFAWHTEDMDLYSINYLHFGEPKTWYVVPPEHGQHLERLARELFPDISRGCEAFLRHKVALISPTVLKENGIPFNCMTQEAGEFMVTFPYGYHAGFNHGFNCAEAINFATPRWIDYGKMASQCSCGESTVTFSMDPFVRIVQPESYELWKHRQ
IMPase Li cell – membrane-permeable IMPase blocker, potentiated with lithium; actives 0.35% (n = 210,000); CHO-M1 cells, IP1 TR-FRET (IP-One), carbachol + lithium; Potency, µM (series often up to 59.4 µM), for the others: at the highest dose activity, negative = IMPase inhibition, usual class: inhibitors;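 further: IP1 builds up when IMPase is blocked and the TR-FRET signal falls; plate controls were basal vehicle for no effect and high inhibitor control for full effect; nearly all actives have a fitted effect of over 50% in size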
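CHO cells stably expressing M1 receptor (2000/well, cultured 16–30 h) treated 30 min at 37C with compound plus low lithium. Cytosolic IP1 by TR-FRET (665/620 ratio and 620 channel) after 10 min lysis; AC50 by Hill fit.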
Epigenetic derep – derepresses silenced GFP reporter in murine cells | murine LDR cells, GFP reporter derepression, 30 h | Potency, µM (top dose mostly 53.9 µM), inactives show at the top dose GFP activation, actives largely listed as activators | actives 0.2% (n = 280,000); further: % of control where 0% means no effect; nearly all actives have a fitted effect of over 60% in size
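In this reporter-derepression format, murine cells bearing a silenced integrated CMV-GFP locus incubate with test compound (30 h, 37 C), then are washed and imaged; fluorescent objects of 20–120 um count as induced cells.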
* hit, by the source's call; ? = inconclusive; nt = not tested or not shown; ! = not confirmed by another sample; [ ] = another dose, or the depositor's remark. Most compounds without a hit are left out; they make up all but 3.6% or so of the library. Unless noted, the call rests on the fitted dose curve; in most records, active means well fitted curve in the direction sought with a large enough effect; inconclusive means small, poorly fitted or top-dose-only effect, or another doubt; inactive means no such curve, though single readings can be large; an effect the other way counts as inactive or inconclusive. Potency means the concentration at half of the fitted maximal effect.

SMILES	NPSR antagonist	Sfp PPTase inh	KAT2A inh	KDM4E inh	IMPase Li cell	Epigenetic derep
CCS(=O)(=O)N1N=C(c2cccc(NS(C)(=O)=O)c2)CC1c1ccc(C)cc1 (stereo unspecified)	-35.9%	-0.4%	-7.4%	-6.9%	5.4%	22.4µM*
O=C(O)CCCC(=O)NCc1c(Cl)cccc1Sc1ccc(Cl)cc1	10.5%	79.4µM*	-4.5%	-0.8%	nt	4.9%
COCCN(CCOC)c1nc(C)nc2c1nc(-c1ccccc1)n2CCN1CCCC1	nt	-1.3%	nt	?	-1.9%	5.4%
COc1ccc(CNc2nc(NCc3ccc(OC)cc3)c3ncn(C4CCCCC4)c3n2)cc1	nt	0.8%	-11.3%	nt	nt	nt
COc1cccc(/C=N/NC(=O)c2ccc3nc[nH]c3c2)c1O	-9.6%	30.3%	-1.7%	10µM*	nt	0.1%
CCOC(=O)CSc1nnc(-c2ccoc2C)n1-c1ccc(OCC)cc1	-18.9%[46.1 µM]	56.2µM*	1.4%	-1.8%	nt	-6.7%
N=C1N=C(N)c2cc3ccccc3cc21	nt	nt	nt	nt	-9.1%	nt
COc1cccc(Cn2c(=O)c(-c3cc(F)cc(F)c3)nc3cnc(N(C)C)nc32)c1	nt	29.2%	-6.5%	nt	-23.6%	nt
COc1cc(C2NC(C(=O)O)CS2)ccc1OCc1ccccc1C#N (stereo unspecified)	-7.0%[46.1 µM]	17.8µM*	-3.6%	-24.9%	14.0%[38.3 µM]	-0.9%
COc1cccc([C@@H]2Oc3ccc(Br)cc3C[C@H]2O)c1	nt	19.3%	nt	14.3%	4.7%	-1.1%
COc1ccc(OC)c(-n2c(SCC(=O)N3CCc4ccccc43)nc3c(c2=O)SCC3)c1	-16.2%[46.1 µM]	10.1%	-3.9%	-4.3%	4.1%	0.0%
Cc1ccc(C2C(C#N)=C(N)Oc3n[nH]c(-c4cccs4)c32)cc1 (stereo unspecified)	-13.0%[46.1 µM]	16.8%	-1.1%	7.08µM*	1.5%	-1.0%
Nc1cccc2nsnc12	-2.0%	-22.4%	-1.1%	?	nt	3.2%
CCOC(=O)c1sc(=S)n(-c2cc(OC)ccc2OC)c1N	-8.5%[46.1 µM]	-89.3%	-22.3%	-26.9%	20.0%[38.3 µM]	0.0%
O=C(Cc1ccccc1)NN1C(=O)c2ccccc2C1=O	-23.6%	-15.1%	-0.4%	1.1%	1.1%	0.1%
COc1ccc(-n2ncc(C(=O)Nc3ccc4c(c3)OCCO4)c2C2CCN(C(=O)OC(C)(C)C)CC2)cc1	nt	nt	-5.3%	nt	nt	3.8%
CCOC(=O)C1CCCN(C2=NC(=O)/C(=C/c3ccc(OC)cc3)S2)C1 (stereo unspecified)	nt	6.5%	-5.6%	nt	nt	nt
C(=C\c1ccncc1)/c1ccncc1	-1.1%[7.67 µM]	13.8%	0.4%	-1.7%	nt	1.1%
Cc1onc(-c2ccccc2)c1C(=O)NC(=S)NNC(=O)c1ccccc1O	-9.9%	14.1%	-6.4%	17.8µM*	1.0%	-1.0%
O=C(Cn1nc2ccccc2n1)N/N=C/c1cc([N+](=O)[O-])ccc1O	-7.6%	6.6%	-15.4%	4.0%	3.0%	-3.4%
Cc1cc(C2=NNC(=Nc3ccccc3)SC2)c(C)n1C	-23.8%	31.6µM*	-4.1%	?	0.4%	-4.7%
Cc1cnc(NC(=O)CCCc2nc3ccccc3s2)s1	-9.5%[46.1 µM]	39.8µM*	2.5%	?	15.3%[38.3 µM]	13.3%
CN(C)c1cccc2c1c(NS(=O)(=O)c1cn(C)cn1)nn2C	nt	31.6µM*	-3.7%	nt	nt	nt
O=C(N/N=C\c1cc([N+](=O)[O-])ccc1N1CCCC1)c1ccccn1	-37.9%	-7.2%	2.8%	-5.8%	27.6%	4.2%
COc1ccc(NC(=O)Nc2cccs2)cn1	nt	56.2µM*	-8.4%	nt	nt	nt
SMILES	NPSR antagonist	Sfp PPTase inh	KAT2A inh	KDM4E inh	IMPase Li cell	Epigenetic derep
CCN(CC)C(=O)Cc1cc(C(=O)O)c2ccccc2n1	-4.1%[46.1 µM]	18.5%	-13.0%	-0.7%	13.0%[38.3 µM]	-1.0%
CCn1c(=S)[nH]c2scc(-c3cccs3)c2c1=O	10µM*	-5.3%	-4.9%	-2.0%	?	-2.2%
CCN1CCN(c2ccc(N=Cc3ccc(O)cc3O)cc2)CC1	-7.9%	-1.6%	-5.7%	14.1µM*	13.9%	1.1%
CC(C)CC(=O)Nc1nc(=S)ss1	1.3%[46.1 µM]	15.8µM*	-8.7%	-11.7%	23.7%[38.3 µM]	2.1%
O=C(NCC1CCCO1)c1c[nH]c2ccc(S(=O)(=O)Nc3cccc(C(F)(F)F)c3)cc2c1=O (stereo unspecified)	nt	nt	-1.0%	nt	nt	-1.1%
Cc1ccc(-c2ccc(C3C(C#N)=C(N)Oc4n[nH]c(C)c43)o2)cc1 (stereo unspecified)	-12.4%[46.1 µM]	50.1µM*	11.0%	?	22.6%[38.3 µM]	?
CNC(=S)N1N=C(c2ccc(C)cc2)CC1c1ccc(OC)cc1 (stereo unspecified)	-15.7%[46.1 µM]	1.7%	-9.8%	0.6%	4.1%[38.3 µM]	-0.9%
CCS(=O)(=O)Nc1cccc(C2=NN(S(=O)(=O)c3ccc(C)cc3)C(c3ccco3)C2)c1 (stereo unspecified)	-57.3%	50.1µM*	-14.2%	-18.7%	7.0%	-3.0%
CC1(C(=O)O)NCCc2cc(O)c(O)cc21 (stereo unspecified)	nt	56.2µM*	-14.9%	nt	8.9%	0.0%
Cn1c(=O)n(C)c2cc(NS(=O)(=O)c3ccc(C(C)(C)C)cc3)c(NCc3ccccc3)cc21	nt	nt	-12.1%	nt	nt	-2.8%
CCC(CC)C(=O)Nc1ccc(-c2cn3cccnc3n2)cc1	nt	10.3%	?	nt	nt	-2.4%
COc1ccc(-n2c(-c3ccc(C)cc3)n[nH]c2=S)cc1	-5.0%	89.1µM*	-1.3%	-4.7%	-4.6%	?
Cc1nc2sccn2c(=O)c1CCN1CCC(=C(c2ccc(F)cc2)c2ccc(F)cc2)CC1	?	56.2µM*!	?	-12.5%	25.5%	-2.5%
O=c1cnc2cnc(N3CCOCC3)nc2n1C[C@H]1CCCO1	nt	19.9%	-8.4%	nt	5.5%	nt
